From PubChem BioAssay AID624330 (Southern Research Specialized Biocontainment Screening …, 2012)
The whole screen tested about 340,000 compounds, of which about 2,100 (0.62%) were called active.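 How the source made its calls: active means first-screen hits whose inhibition reached a set limit at any dose in the follow-up dose series; inconclusive means inhibition above the set first-screen limit but never retested; inactive means the rest.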 Only a sample is shown. Results with a measured potency or affinity are listed apart.

biological target: Rac GTPase-activating protein 1 (Homo sapiens) (UniProt Q9H0H5); assay: blockers of MgcRacGAP-driven Rac1 GTP hydrolysis – biochemical, ADP Hunter fluorescence, primary and confirmatory, confirmation (AID 624330); conditions: MgcRacGAP-stimulated Rac1 GTP hydrolysis, at 30 µM, active compounds read high, GST-tagged Rac1 F28L mutant substrate;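 further: fluorescence reports GDP produced by GAP-driven GTP hydrolysis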
Sequence (Q9H0H5 whole entry, looked up): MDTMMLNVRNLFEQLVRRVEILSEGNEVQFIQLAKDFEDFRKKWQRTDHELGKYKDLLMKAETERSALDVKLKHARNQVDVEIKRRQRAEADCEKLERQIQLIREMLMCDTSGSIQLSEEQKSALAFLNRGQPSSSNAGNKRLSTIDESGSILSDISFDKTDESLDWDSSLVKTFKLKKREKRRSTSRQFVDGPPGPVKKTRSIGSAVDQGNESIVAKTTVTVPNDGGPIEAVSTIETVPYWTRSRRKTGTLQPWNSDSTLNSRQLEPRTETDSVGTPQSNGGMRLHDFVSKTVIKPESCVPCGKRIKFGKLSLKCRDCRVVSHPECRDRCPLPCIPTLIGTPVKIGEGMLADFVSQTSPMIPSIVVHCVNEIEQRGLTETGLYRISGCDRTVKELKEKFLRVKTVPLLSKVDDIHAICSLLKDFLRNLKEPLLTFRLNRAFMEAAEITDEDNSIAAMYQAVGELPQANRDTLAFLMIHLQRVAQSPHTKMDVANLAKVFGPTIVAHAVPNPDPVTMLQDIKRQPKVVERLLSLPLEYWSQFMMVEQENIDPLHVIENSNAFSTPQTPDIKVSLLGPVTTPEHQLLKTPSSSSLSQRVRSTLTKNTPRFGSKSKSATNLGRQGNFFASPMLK

inhibition, inactive:
COCCC(=O)N1CCCC(CCC(=O)NCc2ccc(F)c(F)c2)C1 (stereo not drawn) 4.17%
COc1ccc2nc3cc([N+](=O)[O-])ccc3c(NNc3ccc([N+](=O)[O-])cc3)c2c1 1.37%
COc1cc2c(cc1OC)-c1cc(NC3CC3)nc(=O)n1CC2 3.36%
Cc1ccc(NC(=O)c2csc(-c3ccccc3)c2C)cc1 9.66%
CCOC(=O)c1c(C)[nH]c(C(=O)CN2CCOCC2)c1C 2.51%
CCOC(=O)c1c(C)[nH]c(C(=O)N2CCN(CC)CC2)c1C 2.01%
COC(=O)c1cc(OC)c(OC)cc1NC(=O)c1cc(OC)cc(OC)c1 -0.7%
CCOc1ccccc1N1CCN(Cc2ccco2)CC1 14.9%
CCOc1ccccc1N1CCN(C(=O)CC(C)(C)C)CC1 -0.74%
CCC(=O)c1cn(CC(=O)Nc2cc(C)ccc2C)c2ccccc12 13.6%
O=C(CNC(=O)c1ccc(Br)o1)NNC(=O)c1ccccc1O 6.63%
COc1cc(CC(=O)Nc2ccc(N3CCOCC3)cc2)cc(OC)c1OC 4.24%
CCOc1cc(C(=O)Nc2ccc(N3CCOCC3)cc2)cc(Br)c1OC 2.59%
CCOc1cc(CNc2ccc3c(c2)OCCO3)cc(Br)c1OC 23.8%
CCOc1cc(CNc2ccccc2)cc(Br)c1OCC(=O)NC(C)(C)C 6.03%
CCOc1cc(CNc2ccc(Br)cc2)cc(Br)c1OCC(=O)NC(C)(C)C -3.09%
COc1cc(CNc2ccc(N3CCCC3)cc2)cc(Cl)c1OC 1.89%
CCOc1cc(CNc2ccc3c(c2)OCCO3)cc(Br)c1OCC 30%
CCOc1c(Cl)cc(CNc2ccc(N3CCCC3)cc2)cc1OC 36.9%
COCCNC(=O)/C(C#N)=C/c1ccc(O)cc1 15.1%
CC(C)CCc1noc(CN2CCC(C(=O)N3CCOCC3)CC2)n1 7.77%
Cc1cccc(C2NS(=O)(=O)N=C2N)c1 (stereo not drawn) 4.81%
NC(=O)c1c(NC(=O)C2c3ccccc3Oc3ccccc32)sc2c1CCCCC2 10.9%
Oc1c(C=C2N=c3ccccc3=N2)sc(=S)n1-c1ccc2ccccc2c1 9.34%
O=C(CN(c1ccccc1)S(=O)(=O)c1ccccc1)Nc1ccc(F)cc1 -5.62%
Cc1ccc(NC(=O)c2ccccc2F)cc1S(=O)(=O)N1CCCCCC1 -2.21%
CCn1c(CSc2nc3ccccc3s2)nnc1SCC(=O)c1ccc(Cl)cc1 -0.25%
CCn1c(CSc2nc3ccccc3s2)nnc1SCC(=O)c1ccc(O)cc1O 6.52%
COc1ccccc1N(CC(=O)NCC1CCCO1)C(=O)CCC(=O)Nc1cc(C)on1 (stereo not drawn) 2.95%
COc1ccc(-c2noc(CN(C)Cc3ccccc3)n2)cc1 15.4%
O=C(CCSCc1ccccc1Cl)NC1CCCCC1 5.37%
COc1ccccc1Nc1ccc(N)cc1 10.5%
O=C(O)c1cc2cc(S(=O)(=O)O)ccc2cc1O 6.33%
O=P(c1ccccc1)(c1ccccc1)c1cc(S(=O)(=O)O)ccc1O 5.95%
O=Nc1c(O)ccc2cc(S(=O)(=O)O)ccc12 13.3%
Nc1cc(S(=O)(=O)O)cc2ccc(S(=O)(=O)O)cc12 6.2%
Nc1cccc2cc(S(=O)(=O)O)ccc12 20.9%
Nc1ccc2c(O)cc(S(=O)(=O)O)cc2c1 19.4%
COc1ccccc1Nc1ccc(NS(=O)(=O)c2ccc(C(C)=O)cc2)cc1 23.2%
CCc1ccccc1NC(=O)c1ccc(NCCc2ccccc2)c([N+](=O)[O-])c1 10.6%
C/C(=N\NC(=O)c1cccs1)C(C)(C)C -0.86%
O=C(Nc1cccc(F)c1)Nc1ccnn1C1CCN(C(=O)c2ccccn2)CC1 4.39%
CC1CCCCC1NC(=O)c1ccco1 (stereo not drawn) 0.81%
COc1cccc(Oc2ccc3nnc(C(F)(F)F)n3n2)c1 -1.34%
C[C@@H](O)CNC(=O)c1[nH]cnc1C(=O)Nc1cccc(Cl)c1 16.2%
Nc1ccccc1-c1n[nH]c(=S)s1 25.6%
CCN(c1ccc(OC)cc1)S(=O)(=O)c1nnc(NC(=O)C(C)C)s1 3.54%
O=C(O)c1ccccc1C(=O)c1ccc(-c2ccccc2)cc1 8.16%
CCN1CCN(c2ccc(S(=O)(=O)N3CCOCC3)cc2NC(=O)c2ccccc2SC)CC1 3.45%
CCC(=O)Nc1cc(-c2nn(C)c(=O)c3ccccc23)ccc1OC 5.48%
O=C(COc1ncnc2cc([N+](=O)[O-])ccc12)NCCc1ccc(Cl)cc1 -7.58%
Cc1ccc(NC(=O)c2cc(NC(=O)c3ccco3)ccc2N2CCOCC2)cc1Cl -19.1%
Nc1ccc(C(=O)Nc2ccc3c(O)cc(S(=O)(=O)O)cc3c2)cc1 14.1%
Cc1ccc(S(=O)(=O)Nc2ccc(O)c(S(=O)(=O)c3ccc(C)cc3)c2)cc1 6.97%
CC(=O)Nc1ccc2c(O)cc(S(=O)(=O)O)cc2c1 6.64%
O=S(=O)(c1ccccc1)c1cc(O)ccc1O 6.16%
Cc1cc(=O)oc2cc(Nc3ccccc3)ccc12 6.98%
O=S(=O)(O)c1cccc2cccc(Nc3ccccc3)c12 13.4%
CCCN(CCC)C(=O)C1CCCN(S(=O)(=O)c2ccc3c(c2)oc(=O)n3C)C1 (stereo not drawn) 7.01%
O=C(COC(=O)Cc1ccc(Br)cc1)NC1CC1 4.98%
O=C(COc1ccc(Cl)cc1)N(Cc1ccccc1)c1nc(-c2ccccc2)cs1 9.03%
O=c1n(-c2ccccc2)c(=O)n2n1CCCC2 -0.32%
CCCCN(CC)CCCNC(=O)CC1Oc2ccccc2NC1=O (stereo not drawn) 0.11%
